# Calls of active or inactive are those of the source. Unless noted, no rule for the calls is given here.
# Columns and labels:
# [1] = HepG2 liver cancer cell viability effects, profiling panel, resazurin fluorescence, 24 h, PK04 Diversity Set (AID 1172); settings: higher = more signal
# [2] = basal S. cerevisiae growth modulation, no modifier, primary screen, OD600, strain BY4716, 24 h, basal condition (AID 1173); settings: OD600, 24 h, higher = more signal, called active from +8 up or from −8 down
# [3] = MM1S myeloma cell viability, profiling panel, resazurin fluorescence, basal, 24 h, PK04 Diversity Set (AID 1174); settings: higher = more signal, called active from +8 up or from −8 down;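 also: MM1S multiple myeloma cell line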
# [4] = biological target: Dihydroorotate dehydrogenase (quinone), mitochondrial (Plasmodium falciparum (isolate 3D7)) (UniProt Q08210); test: PfDHODH enzyme inhibitors, primary screen, biochemical, C-terminal His tag, absorbance 600 nm (AID 1175); settings: DCIP absorbance 600 nm, higher = more signal, called active from +8 up or from −8 down;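 also: recombinant parasite enzyme with a five histidine tag at its C terminus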
# Dihydroorotate dehydrogenase (quinone), mitochondrial (Plasmodium falciparum (isolate 3D7)), sequence (Q08210 whole entry, looked up): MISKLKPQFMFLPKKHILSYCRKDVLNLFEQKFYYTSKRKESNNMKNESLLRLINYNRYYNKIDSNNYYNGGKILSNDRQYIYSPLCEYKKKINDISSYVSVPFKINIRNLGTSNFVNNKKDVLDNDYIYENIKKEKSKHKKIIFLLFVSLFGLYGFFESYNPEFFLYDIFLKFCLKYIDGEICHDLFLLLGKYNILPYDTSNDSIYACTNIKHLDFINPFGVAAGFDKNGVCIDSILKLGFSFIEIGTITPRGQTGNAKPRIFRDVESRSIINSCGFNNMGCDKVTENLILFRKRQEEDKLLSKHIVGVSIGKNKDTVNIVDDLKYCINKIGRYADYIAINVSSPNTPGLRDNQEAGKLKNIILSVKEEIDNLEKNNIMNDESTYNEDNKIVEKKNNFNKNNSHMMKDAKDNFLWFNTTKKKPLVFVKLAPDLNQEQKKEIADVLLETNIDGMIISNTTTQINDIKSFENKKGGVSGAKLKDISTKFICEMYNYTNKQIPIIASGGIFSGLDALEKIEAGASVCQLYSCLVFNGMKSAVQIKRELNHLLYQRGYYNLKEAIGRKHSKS
# [5] = P. aeruginosa biofilm formation inhibitors, primary screen, strain PAO1, LB-PBS medium, absorbance 600 nm (AID 1176); settings: P. aeruginosa PAO1 growth/biofilm, A600, 12 h; higher = more signal
# [6] = S. cerevisiae RM11-1a growth modifiers, primary screen, strain RM11-1a, OD600, basal, 24 h (AID 1177); settings: OD600, 24 h, higher = more signal, called active from +8 up or from −8 down;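 also: cultures grown under basal conditions with no added stressor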
# [7] = E. coli acrAB mutant growth effects, primary screen, E. coli filamentation inducers, strain DRC39, OD650, 24 h (AID 1178); settings: higher = more signal, called active from +8 up or from −8 down;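 also: growth measured as culture turbidity by optical density at 650 nm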
# [8] = E. coli acrAB mutant growth effects, primary screen, E. coli filamentation inducers, strain DRC39, OD650, 48 h (AID 1179);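 also: screen aims at cell division blockers that make cells filament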; settings: E. coli DRC39 delta-acrAB growth, higher = more signal, called active from +8 up or from −8 down
# [9] = RPMI8226 myeloma cell viability, profiling panel, resazurin fluorescence, basal, 24 h, PK04 Diversity Set (AID 1180); settings: higher = more signal;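 also: RPMI8826 multiple myeloma cell line at 5000 cells per well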
# [10] = biological target: E3 ubiquitin-protein ligase XIAP (Homo sapiens) (UniProt P98170); test: XIAP binders, primary screen, biophysical, small-molecule microarray, fluorescence 635 nm (AID 1181); settings: small-molecule microarray binding, higher = more signal;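 also: score merges 667 nm emission and signal to noise over triplicate slides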
# E3 ubiquitin-protein ligase XIAP (Homo sapiens), sequence (P98170 whole entry, looked up): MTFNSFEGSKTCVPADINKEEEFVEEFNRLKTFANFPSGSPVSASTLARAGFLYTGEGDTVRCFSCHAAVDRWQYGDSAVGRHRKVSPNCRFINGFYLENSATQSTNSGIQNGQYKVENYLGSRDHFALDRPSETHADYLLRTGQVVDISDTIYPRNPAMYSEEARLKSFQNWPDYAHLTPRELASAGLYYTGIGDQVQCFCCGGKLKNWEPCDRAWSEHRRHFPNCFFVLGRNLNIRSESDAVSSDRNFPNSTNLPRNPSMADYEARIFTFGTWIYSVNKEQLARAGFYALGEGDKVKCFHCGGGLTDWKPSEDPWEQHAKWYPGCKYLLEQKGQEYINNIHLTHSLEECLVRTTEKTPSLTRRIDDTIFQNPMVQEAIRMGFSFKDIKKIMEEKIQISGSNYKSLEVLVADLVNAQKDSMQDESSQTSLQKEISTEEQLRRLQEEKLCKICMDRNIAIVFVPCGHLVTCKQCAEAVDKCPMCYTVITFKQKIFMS
# [11] = tested on: XIP peptide (Xip251-270) binding; test: small-molecule binders of XIP peptide, primary screen, biochemical, small-molecule microarray, fluorescence 635/667 nm, 0.1 µg/mL protein (AID 1182); settings: fluorescent protein binding, 635 nm, higher = more signal, called active from +8 up or from −8 down
# XIP peptide (Xip251-270) = test: small-molecule binders of XIP peptide, primary screen, biochemical, small-molecule microarray, fluorescence 635/667 nm, 0.5 µg/mL protein (AID 1183); settings: small-molecule microarray binding, fluorescence 635 nm; higher = more signal
# [12] = Plasmodium falciparum growth inhibition, primary screen, strain 3D7, DAPI fluorescence, 100 nL (AID 1184);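 also: parasites grown inside human red blood cells in medium with human serum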; settings: P. falciparum 3D7 growth, 3 d, higher = more signal
# [13] = biological target: Homeobox protein Hox-A13 (Mus musculus) (UniProt Q62424); test: inhibitors of HoxA13-DNA binding, primary screen, biochemical, fluorescence polarization, labeled oligonucleotide (AID 1185); settings: 15 min, higher = more signal, called active from +8 up or from −8 down
# Homeobox protein Hox-A13 (Mus musculus), sequence (Q62424 whole entry, looked up): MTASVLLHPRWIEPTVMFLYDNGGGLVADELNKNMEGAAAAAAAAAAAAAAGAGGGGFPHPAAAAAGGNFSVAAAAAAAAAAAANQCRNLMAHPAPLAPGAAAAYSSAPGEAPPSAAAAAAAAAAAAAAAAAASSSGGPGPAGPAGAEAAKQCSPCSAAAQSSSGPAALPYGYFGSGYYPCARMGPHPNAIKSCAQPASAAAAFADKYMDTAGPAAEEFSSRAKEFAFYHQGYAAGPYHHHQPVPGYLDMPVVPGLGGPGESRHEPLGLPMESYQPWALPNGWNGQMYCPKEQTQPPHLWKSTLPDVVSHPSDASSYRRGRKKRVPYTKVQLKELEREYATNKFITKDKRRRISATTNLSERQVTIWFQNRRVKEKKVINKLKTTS
# [14] = inhibitors of hydroxyurea-induced Chk1 phosphorylation, primary screen, imaging, HeLa, phospho-Chk1 antibody, percent positive cells (AID 1186); settings: hydroxyurea-induced phospho-Chk1 immunofluorescence imaging, higher = more signal
# [15] = inhibitors of hydroxyurea-induced Chk1 phosphorylation, primary screen, imaging, HeLa, phospho-Chk1 nuclear intensity (AID 1187); settings: hydroxyurea-induced phospho-Chk1 immunofluorescence imaging, higher = more signal
Structure (SMILES),z-score [1],z-score [2],z-score [3],composite z-score [4],z-score [5],z-score [6],z-score [7],z-score [8],z-score [9],composite z-score [10],composite z-score [11],composite z-score (XIP peptide (Xip251-270)),z-score [12],z-score [13],z-score [14],z-score [15]
C[C@H]1C2=C3C(CC[C@H]4C(OCc5ccc(F)cc5C(F)(F)F)OC[C@](C)([C@@H]34)N(C(=O)OC(C)(C)C)C2)C2COC(=O)OCC21 (stereo partly drawn),-1.33,-0.0764 (inactive),-1.43 (inactive),-0.047 (inactive),0.371 (inactive),0.235 (inactive),-0.698 (inactive),-0.398 (inactive),-1.18,0.572,0.172 (inactive),0.551,-0.121,-3.49 (inactive),0.671 (inactive),0.439 (inactive)
[N-]=[N+]=Nc1ccccc1C[C@]1(C(=O)NCc2ccccc2)N=C(c2ccc(OCCCO)cc2)O[C@H]1c1ccccc1,-0.328,1.41 (inactive),-1.73 (inactive),1.18 (inactive),0.811 (inactive),3.08 (inactive),0.515 (inactive),-0.0745 (inactive),-1.84,0.0378,0.222 (inactive),0.813,-2.07,-0.801 (inactive),0.0726 (inactive),0.176 (inactive)
CC(C)(C)OC(=O)CC[C@]1(C(=O)N2CCOCC2)N=C(c2ccc(OCCCO)cc2)O[C@H]1c1ccccc1,-0.149,-0.243 (inactive),-1.56 (inactive),-0.127 (inactive),-0.537 (inactive),-0.294 (inactive),0.301 (inactive),0.553 (inactive),0.48,0.0003,-0.0263 (inactive),0.689,-0.29,-5.96 (inactive),-0.443 (inactive),-0.494 (inactive)
O=C(CS)NCCCCCCNC(=O)[C@@H]1C[C@@H]2C(=O)N3CCC[C@H]3C(=O)N2[C@@H]1c1cccc(OCCO)c1,-0.306,-0.21 (inactive),0.832 (inactive),-0.968 (inactive),0.42 (inactive),-1.5 (inactive),0.743 (inactive),1.65 (inactive),0.356,0.0022,1.97 (inactive),0.864,0.0153,-3.25 (inactive),-1.31 (inactive),-0.971 (inactive)
CCCc1cccc(=O)o1,0.866,0.68 (inactive),0.821 (inactive),-0.661 (inactive),0.353 (inactive),-0.243 (inactive),-0.161 (inactive),0.846 (inactive),0.819,-0.0721,0.684 (inactive),-0.0514,0.581,-1.77 (inactive),0.0999 (inactive),0.549 (inactive)
C=C(CCCC)C(=O)CC[C@@H](OC(=O)c1ccccc1-c1ccccc1C(=O)O)c1cccc(OCCO)c1,-0.269,-1.46 (inactive),-0.348 (inactive),-0.556 (inactive),0.543 (inactive),0.134 (inactive),-0.285 (inactive),-0.549 (inactive),-0.301,-0.23,1.03 (inactive),0.204,-2.46,-5.72 (inactive),0.456 (inactive),0.408 (inactive)
COc1cc2c(cc1O)C(C)N(Cc1cc3c(cc1Br)OCO3)CC2 (stereo not drawn),-0.587,-0.272 (inactive),0.297 (inactive),-9.46 (active),-0.351 (inactive),0.526 (inactive),0.553 (inactive),0.0553 (inactive),0.538,-0.157,1.5 (inactive),0.291,-2.03,-1.58 (inactive),-0.765 (inactive),-1.06 (inactive)
C=CCN1C(=O)[C@]2(CC=C)N=C(c3ccc(OCCCO)cc3)O[C@@H]2c2ccccc21,-0.956,-2.51 (inactive),-3.23 (inactive),0.0306 (inactive),1.26 (inactive),0.506 (inactive),0.578 (inactive),0.509 (inactive),-3.09,0.197,0.935 (inactive),0.707,-1.96,-0.0163 (inactive),-0.0194 (inactive),0.169 (inactive)
CCOC(=O)C[C@H]1[C@H](OC(=O)Cc2ccc3c(c2)OCO3)[C@@H](NC(=O)C2CCCCC2)c2cc(OCCCO)ccc2N1C(=O)c1ccc2ccccc2n1,0.306,-1.65 (inactive),0.773 (inactive),-3.08 (inactive),-1.93 (inactive),0.133 (inactive),0.777 (inactive),0.259 (inactive),-0.338,0.302,1.35 (inactive),0.639,-2.04,-3.76 (inactive),0.404 (inactive),-0.0148 (inactive)
COC(=O)[C@@]1(Cc2ccc(F)cc2)[C@H]2c3cc(C(=O)N4CCCC4)n(CCc4c[nH]c5ccc(OC)cc45)c3C[C@H]2CN1C(=O)c1ccccc1,-0.946,0.813 (inactive),-2.53 (inactive),-3.91 (inactive),3.29 (inactive),0.622 (inactive),-0.137 (inactive),-0.72 (inactive),-3.36,0.498,0.804 (inactive),0.727,-1.74,-3.53 (inactive),-0.371 (inactive),-0.199 (inactive)
C=C(C(=O)CC[C@H](OC(=O)c1cccnc1)c1cccc(OCCO)c1)C(C)C,0.0418,1.06 (inactive),-1.16 (inactive),0.612 (inactive),-0.116 (inactive),2.01 (inactive),0.675 (inactive),0.297 (inactive),-1.36,-0.0117,0.24 (inactive),0.183,-2.09,-3.82 (inactive),-0.556 (inactive),-0.453 (inactive)
COCCOC(=O)N1C(=O)[C@@]2(c3cc(C#CCNC(N)=O)ccc31)[C@H](C(=O)N1CCCCCCC1)[C@H]1C(=O)O[C@H](c3ccccc3)[C@H](c3ccccc3)N1[C@@H]2c1ccc(O)cc1,-0.515,-0.129 (inactive),-0.97 (inactive),-0.376 (inactive),0.0442 (inactive),0.786 (inactive),-0.5 (inactive),-0.719 (inactive),-0.928,0.0614,0.328 (inactive),0.46,0.178,0.172 (inactive),0.0004 (inactive),0.132 (inactive)
COc1ccc(C(O)C2C=CC3C(=O)N(Cc4ccccc4)C(=O)C3N2n2cnnc2)c2ccccc12 (stereo not drawn),-1.05,0.373 (inactive),-1.47 (inactive),-0.609 (inactive),-0.722 (inactive),-0.975 (inactive),-0.597 (inactive),-0.706 (inactive),-1.06,0.176,1.09 (inactive),0.537,-1.05,-1.49 (inactive),-0.525 (inactive),-0.966 (inactive)
C=CC[C@@]1(C(=O)O)N=C(c2ccc(OCCCO)cc2)O[C@@H]1c1ccccc1,1.53,-1.07 (inactive),0.753 (inactive),0.977 (inactive),-0.568 (inactive),0.0596 (inactive),-0.0277 (inactive),1.2 (inactive),1.4,0.559,0.759 (inactive),0.994,-0.441,-4.13 (inactive),-0.106 (inactive),-0.0411 (inactive)
COCC(=C=CC[C@H](O)c1ccc(OCCO)cc1)C[C@H](O)COCc1ccccc1,0.993,-1.49 (inactive),1.18 (inactive),-0.95 (inactive),0.33 (inactive),-1.3 (inactive),0.979 (inactive),0.921 (inactive),1.51,-0.0238,-0.0114 (inactive),0.698,-2.74,-5.25 (inactive),-0.364 (inactive),0.19 (inactive)
COc1ccc(C(O)C2C=CC3C(=O)N(c4ccccc4)C(=O)C3N2Nc2ccccc2)cc1OCc1ccccc1 (stereo not drawn),-1.04,-2.82 (inactive),-1.24 (inactive),0.416 (inactive),1.67 (inactive),0.0482 (inactive),-0.628 (inactive),-0.131 (inactive),-1.2,0.0714,0.0123 (inactive),0.713,-0.0742,-1.8 (inactive),0.302 (inactive),-0.156 (inactive)
C=CC[C@]1(C(=O)N(C)C)N=C(c2ccc(OCCCO)cc2)O[C@H]1c1ccccc1N=[N+]=[N-],0.146,0.136 (inactive),-1.54 (inactive),0.25 (inactive),0.286 (inactive),0.446 (inactive),-0.0751 (inactive),-0.179 (inactive),-1.32,0.121,0.845 (inactive),0.382,-1.8,-3.37 (inactive),-0.22 (inactive),-0.0961 (inactive)
Cc1c(NC(=O)/C(C#N)=C/C=C/c2ccccc2[N+](=O)[O-])c(=O)n(-c2ccccc2)n1C,-1.25,-0.0708 (inactive),-0.729 (inactive),0.512 (inactive),-0.6 (inactive),-0.061 (inactive),1.06 (inactive),-0.241 (inactive),-1.73,-0.0172,4.09 (inactive),0.552,-0.758,-3.54 (inactive),0.432 (inactive),0.721 (inactive)

# From PubChem BioAssay
